Experimental data reported in PubChem BioAssay (NCATS).
Records with an inconclusive call do not appear. Calls of active or inactive are those of the source. The call rests on the fitted dose curve; in most records, active means well fitted inhibition curve with a large enough effect; inconclusive means small, poorly fitted or top-dose-only effect; inactive means flat fitted curve, though single readings scatter. Where a SMILES comes first, the peptide text is derived from it. The star is where a group is joined. βNA = c1ccc2cc(N*)ccc2c1; Cbz = O=C(OCc1ccccc1)*

These molecules were tested on NIH3T3 (assay: qHTS assay to identify novel small-molecules to repurpose for Merkel cell carcinoma treatment (AID 1296009; further: nearly all actives have a fitted effect of over 60% in size)). Details: MCC and control cell lines, CellTiter-Glo viability, 72 h; at 44.8 µM (top of the series) unless noted.
Description: MCC is a rare and aggressive neuroendocrine skin cancer with limited treatment options. Approximately 80% of MCCs have the Merkel cell polyomavirus (MCPyV) DNA integrated into the host genome (virus-positive: VP-MCC) and viral oncogenes drive oncogenesis. The remaining MCCs are virus-negative (VN-MCC) and are caused by UV mutagenesis. To identify novel treatments for VP-MCC and/or VN-MCC we screened three VP-MCC cell lines (WAGA, MKL-1, MKL-2), three VN-MCC cell lines (MCC-13, MCC-26, UISO), and four immortalized, non-transformed control cell lines (HaCaT, HEK293T, CRL7250, NIH-3T3) against ~2,400 compounds in the NCGC Pharmaceutical Collection (NPC) and ~1,900 compounds in the Mechanism Interrogation PlatE (MiPE). Using cell viability as a readout (CellTiter-Glo assay) we found both overlapping and distinct drugs that can be repurposed for the treatment of VP-MCC and VN-MCC.
A high-throughput screen was conducted in 1536-well white flat bottom plates (Corning) on a Kalypsys robotic system. Cell lines WAGA, MKL-1, MKL-2, MCC-13, MCC-26, UISO, HaCaT, HEK293T, CRL7250, and NIH-3T3 were screened against 2 small molecule annotated drug libraries NPC and MIPE in dose response (8 and 11 pt. respectively) measuring cell viability after 72 hours of incubation. […] A 1,536 pintool (Kalypsys) was used to transfer 23 nL of compound in DMSO to the 1,536-well assay plates. After 72 hr incubation at 37 degree celsius, 2.5 uL of CellTiter-Glo (Promega) was dispensed into each well using a BiorapTR. Plates were incubated at room temperature for 10 min, transferred to a ViewLux (PerkinElmer) and the luminescence was recorded using an exposure time of 2 seconds. Relative luminescence units (RLUs) were normalized to in-plate controls (no cells as a positive (cytotoxicity) control, DMSO as negative control) and the normalized data was processed using NCATS in-house software.

Row | SMILES | outcome
1 | Cc1nnc(-c2ccc3occ(-c4ccc(S(C)=O)cc4)c3c2)o1 (stereo not given) | inactive
2 | C=CC(C)(CCC=C(C)C)O[C@@H]1O[C@H](CO)[C@@H](O)[C@H](O)[C@H]1O (stereo not given in full) | inactive
3 | COC(=O)C1=CO[C@@H](O[C@@H]2O[C@H](CO)[C@@H](O)[C@H](O)[C@H]2O)[C@@H]2[C@@H](C)[C@@H](OC(=O)/C=C/c3ccccc3)[C@@H](O)[C@H]12 | inactive [at 17.4 µM]
4 | C=C1CC[C@H]2[C@@](C)(CCC(OC3OC(CO)C(O)C(O)C3O)[C@@]2(C)CO)C1C(=O)CC1=CCOC1=O (stereo not given in full) | inactive [at 17.4 µM]
5 | CC1(O)CCC2C(C3C1CCC3(C)O)C2(C)C (stereo not given) | inactive
6 | COC(=O)C(CC1(O)c2ccccc2N2C(=O)C(CC(C)C)NC21)n1cnc2ccccc2c1=O (stereo not given) | inactive [at 17.4 µM]
7 | Cn1c2ccc(NC(=O)c3ccccc3)cc2c(=O)n2nc(C(=O)O)cc12 | inactive [at 17.4 µM]
8 | C/C(=C\C(=O)C(C)C1CCC2C3=C(CCC21C)C1(C)CCC(=O)C(C)(C)C1(O)CC3)C(C)(C)O (stereo not given) | inactive [at 17.4 µM]
9 | COc1cc(C2OCC3(O)C(c4ccc(O[C@@H]5O[C@H](CO)[C@@H](O)[C@H](O)[C@H]5O)c(OC)c4)OCC23O)ccc1O (stereo not given in full) | inactive [at 17.4 µM]
10 | COc1cc(Nc2nc3ccccc3nc2NS(=O)(=O)c2cccc(NC(=O)c3ccc(C)c(OC)c3)c2)cc(OC)c1 | inactive
11 | CNc1nc(C)nc(N[C@H]2CCC[C@@H](C(=O)NCc3ccc(C#N)cc3C(F)(F)F)C2)n1 | inactive
12 | C=C1[C@@H]2CC[C@@]3(C)[C@H](c4ccoc4)OC(=O)C[C@]13O[C@H]1CC(=O)C(C)(C)[C@H](C(O)C(=O)OC)[C@]12C (stereo not given in full) | inactive [at 17.4 µM]
13 | COc1ccc(S(=O)(=O)Nc2nc(-c3cccc([N+](=O)[O-])c3)cs2)cc1OC | inactive
14 | CC1(C)[C@@H]2CC=C(CO[C@@H]3O[C@H](CO[C@@H]4OC[C@H](O)[C@H](O)[C@H]4O)[C@@H](O)[C@H](O)[C@H]3O)[C@H]1C2 | inactive [at 17.4 µM]
15 | CCCNCCOc1ccc(NC(=O)c2c[nH]c3c2C(=O)CCC3)cc1F | inactive
16 | COc1cc(O)cc(C)c1C(=O)O[C@H]1[C@@H](O)[C@@H](n2ccc(=O)[nH]c2=O)O[C@@H]1CO | inactive [at 17.4 µM]
17 | Cc1ccc([C@@H]2CC=C(C(=O)O)[C@H](c3ccc(C(C)(C)C)cc3)N2S(=O)(=O)c2ccc(C)cc2)cc1 | inactive
18 | C=C1Cc2c(Cl)cc3[nH]c4c5c3c2[C@@]2(O)[C@@H]1C[C@@H]2C(C)(C)O[C@H]5C1CC[C@@]2(O)[C@@]35O[C@@H]3[C@H]3OC(C)(C)[C@H]3O[C@H]5CC[C@]2(C)[C@@]41C (stereo not given in full) | inactive [at 17.4 µM]
19 | CC(C)=CCC[C@](C)(O[C@@H]1O[C@H](CO)[C@@H](O)[C@H](O)[C@H]1O)[C@H]1CC[C@]2(C)[C@@H]1[C@H](O)CC1[C@@]3(C)CC[C@H](O)C(C)(C)C3[C@@H](O[C@@H]3O[C@H](CO)[C@@H](O)[C@H](O)[C@H]3O[C@@H]3O[C@@H](C)[C@H](O)[C@@H](O)[C@H]3O)C[C@]12C (stereo not given in full) | inactive [at 9.27 µM]
20 | CC1(CO)CC(O)C2(C)CCC3(C)C(=CCC4C5(C=O)CCC(OC6OC(C(=O)O)C(O)C(O)C6OC6OC(C(=O)O)C(O)C(O)C6O)C(C)(C)C5CCC43C)C2C1 (stereo not given) | inactive [at 9.27 µM]

Row | SMILES | outcome
21 | O=C(O)C[C@H]1CCC(=O)[C@@H]1C/C=C\CCO | inactive
22 | C=C(C(=O)O)[C@H]1C[C@]2(C)C(=O)CC[C@]23O[C@H]1C[C@@H]3C | inactive
23 | COc1cc(/C=C/C(=O)OCC2OC(OC3(CO)OC(CO)C(O)C3O)C(O)C(O)C2O)ccc1O (stereo not given) | inactive [at 17.4 µM]
24 | CC1=CC(=O)C2C(C)(C)CCC[C@]2(C)[C@H]1CC[C@H](C)CC(=O)O (stereo not given in full) | inactive
25 | COC(=O)C1=COC(OC2OC(CO)C(O)C(O)C2O)C2C(C)CC(=O)C12O (stereo not given) | inactive [at 17.4 µM]
26 | C=C1C(=O)OC[C@H]2C(C(=O)O)=CC3CC(C)(C)C[C@@]132 (stereo not given in full) | inactive
27 | CC(=O)O[C@@H]1[C@H](OC(C)=O)C[C@@]2(C)C(CC[C@@H](C)[C@]23Cc2c(O)cc4c(c2O3)CN([C@@H](CCC(=O)O)C(=O)O)C4=O)C1(C)C (stereo not given in full) | inactive [at 17.4 µM]
28 | C=C1CCC2(OC1)OC1CC3C4CC=C5CC(O)CC(O[C@@H]6OC[C@H](OC(=O)C(O)C(C)CC)[C@H](O)[C@H]6O[C@@H]6O[C@@H](C)[C@H](O)[C@@H](O)[C@H]6O)C5(C)C4CCC3(C)C1C2C (stereo not given in full) | inactive [at 9.27 µM]
29 | COc1c2c(c(C)c3c1C(=O)OC3)OC1(C)CC(O)C34OC(OC)(CCC3(C)C1C2)OC4(C)CO (stereo not given) | inactive [at 17.4 µM]
30 | CC(C)CC(NC(=O)OCc1ccccc1)C(=O)NC(CC(C)C)C(=O)NC(CCC(=O)O)C(=O)Nc1ccc2ccccc2c1 (stereo not drawn) (Cbz-Leu-Leu-Glu-βNA; configuration not given here) | inactive
31 | COc1ccc(O[C@@H]2O[C@H](CO)[C@@H](O)[C@H](O)[C@H]2O)cc1OC | inactive
32 | CCNC(=O)C1CC(F)(c2ccc(CN3CCCC3)c(F)c2)C1 (stereo not given) | inactive
33 | C/C(=C\CCC(C)(C)O)CCO[C@@H]1O[C@H](CO[C@@H]2O[C@@H](C)[C@H](O)[C@@H](O)[C@H]2O)[C@@H](O)[C@H](O)[C@H]1O | inactive [at 17.4 µM]
34 | CC1CC2OCC3(O)CCC(O)C(C14CC(c1ccoc1)OC4=O)C23CO (stereo not given) | inactive
35 | COc1cccc(OC)c1-c1nc(C(=O)N[C@@H](CC(C)C)C(=O)O)cn1-c1ccnc2cc(Cl)ccc12 | inactive
36 | COc1cnc(-n2cnc(C)n2)c2[nH]cc(C(=O)C(=O)N3CCN(C(=O)c4ccccc4)CC3)c12 | inactive
37 | CC(C)[C@@](O)(c1ccc2cc(OC(F)F)c(OC(F)F)cc2c1)c1cn[nH]n1 | inactive
38 | CC1=CCC2C(C)(C)CCCC2(C)C1CC12OC1C(O)C(CO)=CC2O (stereo not given) | inactive
39 | CCCC1=CC2=C(CO1)C(=O)C(C)(O)C(OC(=O)c1c(C)cc(OC)cc1O)C2 (stereo not given) | inactive [at 17.4 µM]
40 | OC[C@H]1O[C@@H](OCCc2ccccc2)[C@H](O[C@@H]2OC[C@@H](O)[C@H](O)[C@H]2O)[C@@H](O)[C@@H]1O | inactive [at 17.4 µM]
